Sampled rows, rich in hits. Any-hit rate of the full collection: about 3.4%.
MITF inh: MITF inhibitors, primary screen, biochemical, AlphaScreen, human | inhibition, % at 2.6 µM | AlphaScreen MITF homodimerization, bead proximity signal | actives 0.91% (n = 650,000); in the data active means inhibition above about 50%;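 further: 0% = vehicle wells with protein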
GPR151 activ: activators of human GPR151, primary screen, cell-based, PathHunter beta-arrestin, luminescence. G-protein coupled receptor 151 (Homo sapiens), Q8TDV0. PathHunter beta-arrestin GPR151 cells. activation, % at 11.2 µM. actives 1% (n = 650,000); in the data active means activation above about 4.9%;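 further: 0% = median of compound wells and 100% = cells with positive control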
TEAD-YAP inh: TEAD-YAP interaction inhibition, primary screen, TEAD-YAP interaction inhibitor project, luminescence, HEK-TIYL cells; inhibition, % at 9.12 µM; TEAD-Gal4/YAP UAS-luciferase luminescence; AID 1259422, 2018; actives 1.4% (n = 640,000); in the data active means inhibition above about 32%;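 further: 0% = median of test compound wells and 100% = reference inhibitor wells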
FBW7 act: FBW7 E3 ligase activators, primary screen, biochemical, AlphaScreen, human | F-box/WD repeat-containing protein 7 (Homo sapiens), Q969H0 | normalized activity (activation), % at 26.1 µM | AID 1259310, 2017 | actives 0.13% (n = 650,000) | AlphaScreen FBW7–phospho-cyclin E peptide binding, activator screen; in the data active means normalized activity above about 1.9%;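 further: purified mutant Fbw7 with reduced substrate affinity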
Target sequence (Q969H0 whole entry, looked up): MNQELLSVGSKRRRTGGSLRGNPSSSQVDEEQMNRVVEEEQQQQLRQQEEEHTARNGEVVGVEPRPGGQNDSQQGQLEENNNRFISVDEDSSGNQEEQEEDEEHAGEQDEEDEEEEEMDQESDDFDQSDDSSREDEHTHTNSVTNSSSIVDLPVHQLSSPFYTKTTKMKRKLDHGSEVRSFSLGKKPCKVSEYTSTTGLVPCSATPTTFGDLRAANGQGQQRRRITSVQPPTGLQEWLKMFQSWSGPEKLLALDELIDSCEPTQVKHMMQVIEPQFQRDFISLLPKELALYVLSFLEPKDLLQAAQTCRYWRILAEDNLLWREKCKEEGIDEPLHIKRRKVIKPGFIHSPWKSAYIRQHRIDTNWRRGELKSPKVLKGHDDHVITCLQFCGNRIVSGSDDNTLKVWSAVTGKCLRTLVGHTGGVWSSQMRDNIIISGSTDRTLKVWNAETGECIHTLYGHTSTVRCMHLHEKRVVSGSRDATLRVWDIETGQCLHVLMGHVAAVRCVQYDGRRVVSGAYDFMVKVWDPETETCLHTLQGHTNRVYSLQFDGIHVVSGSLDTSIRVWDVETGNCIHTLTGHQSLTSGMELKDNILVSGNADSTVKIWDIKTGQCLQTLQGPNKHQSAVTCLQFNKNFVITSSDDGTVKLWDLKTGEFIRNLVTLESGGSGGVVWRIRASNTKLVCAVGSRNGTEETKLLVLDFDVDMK
MITF confirm: MITF inhibitors, retest of hits, confirmation, biochemical, AlphaScreen, triplicate; shares compounds with MITF inh; AlphaScreen MITF homodimerization, biotin/His-MITF beads; inhibition, % at 2.6 µM; actives 16% (n = 4,700); AID 1259372, 2018;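 active means inhibition above a cutoff derived from the DMSO control wells, cut at about 28% in these data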;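 further: 0% = MITF dimer wells with DMSO only; inhibitors lower the bead chemiluminescence by keeping MITF from dimerizing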
AS interf DR: AlphaScreen optical interference compounds, dose response, counter-screen, biochemical, HTS | shares compounds with MITF inh | AlphaScreen optical interference counterscreen, cell-free | IC50, µM | actives 6% (n = 480); call rule not given here
AS interf ctr: AlphaScreen optical interference compounds, counter-screen for MITF inhibitor project, biochemical, triplicate | shares compounds with MITF inh | LysRS AlphaScreen counterscreen, signal interference | inhibition, % at 2.6 µM | actives 7.6% (n = 4,700);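 active means inhibition above a cutoff derived from the DMSO control wells, cut at about 30% in these data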
Active calls of the source: *; . = no result given.

SMILES	MITF inh	GPR151 activ	TEAD-YAP inh	FBW7 act	MITF confirm	AS interf ctr	others
CC(=O)c1cccc(NC(=O)Nc2cc(C(F)(F)F)ccc2Cl)c1	8	1	14	0	.	.
CCCOC(=O)C1=C(C)NC2=C(C(=O)CC(c3ccc(OC)cc3)C2)C1c1cccc([N+](=O)[O-])c1 (stereo not given)	-10	-1	5	0	.	.
COc1ccccc1CNC(=O)C1CCC(Cn2c(=S)[nH]c3ccccc3c2=O)CC1 (stereo not given)	53*	2	-17	0	-3	4
COc1cccc(C(=O)/C=C/Nc2cc(Cl)ccc2OC)c1	12	-3	-34	0	.	.
CCCNC(=O)c1cnc(Nc2cnccn2)s1	55*	-2	-12	0	3	8
COc1cc(OC)cc(C(=O)N2CCN(Cc3ccccc3Cl)CC2)c1	60*	0	-12	0	-2	2
c1coc(CN(Cc2nnnn2C2CCCC2)CC2CCCO2)c1 (stereo not given)	2	0	1	0	.	.
COc1ccc2c(c1)CC(C(=O)Nc1ccc(-c3cn[nH]c3)cc1C(=O)N(C)OC)CO2 (stereo not given)	51*	-3	-8	0	51*	13	AS interf DR=>6.5
CCN(CC)CCCNC(=O)Cn1cc2c(n1)-c1c(oc(C(=O)N3CCCC3)c1C)CC2	-8	0	-4	0	.	.
COc1ccc(CNc2ccnc3ccnn23)cc1	1	0	2	0	.	.
CCc1nc2sc(C(c3ccc(OC)c(OC)c3)N3CCCCC3)c(O)n2n1 (stereo not given)	-13	0	-2	0	.	.
CN1CCN(C2CCN(S(=O)(=O)c3ccccc3)CC2)CC1	59*	0	6	0	6	14
COc1ccccc1N1CCN(C(=O)CSc2nc3ccccc3c(=O)n2NC(=O)c2ccccc2)CC1	75*	0	-6	0	7	13
Cc1ccc(-n2c(O)c(/C=N/c3ccccn3)c(=O)[nH]c2=O)cc1	2	0	0	0	.	.
CCOC(=O)c1c(C)n(-c2ccc(C)cc2)c2ccc(OCC(O)CN3CCN(CCO)CC3)cc12 (stereo not given)	86*	-1	-6	0	17	6
CN(C)c1cccc2c(S(=O)(=O)Nc3nccnc3-c3ccc(CO)cc3)cccc12	46	0	10	0	.	.
COc1cc(OC)cc(C(=O)N2CCN(C3CCCCCC3)CC2)c1	59*	2	0	0	0	12
C=Cn1ccc(CC)c1-c1cccs1	-8	0	-2	0	.	.
COc1ccccc1CN1CCN(Cc2ccc(C(F)(F)F)cc2)CC1	60*	1	-16	0	6	13
O=C(c1cccnc1)N1CCN(Cc2ccccc2[N+](=O)[O-])CC1	82*	-1	5	0	-2	-3
COc1ccccc1C(=O)N1CCN(Cc2ccc(Cl)cc2)CC1	55*	0	11	0	1	1
CC(C)NC(=O)Cn1c2ccccc2n2c(SCC(=O)N3CCc4ccccc43)nnc12	5	0	12	0	.	.
CC(=O)c1ccc(NC(=O)CC(C)c2ccccc2)cc1 (stereo not given)	8	2	-18	0	.	.
Cc1nnc(CNC(=O)c2ccc(-n3cccc3)cc2)o1	55*	1	12	0	55*	16	AS interf DR=>6.5
CC1CCCC(N2CCN(Cc3ccccn3)CC2)C1 (stereo not given)	72*	-1	-5	0	5	16
SMILES	MITF inh	GPR151 activ	TEAD-YAP inh	FBW7 act	MITF confirm	AS interf ctr	others
COc1ccc(C(NC(C)=O)c2cc([N+](=O)[O-])c3cccnc3c2O)cc1 (stereo not given)	48	1	-8	-1	.	.
O=C(CSc1nc2[nH]ncc2c(=O)n1-c1ccc(Br)cc1)NCc1cccs1	54*	0	9	0	-9	-10
COc1ccc(-n2c(C)c(C)n3c4c(=O)n(Cc5ccccc5F)c(=O)n(C)c4nc23)cc1	-8	-1	0	0	.	.
c1cncc(Nc2nc3ncnc(Nc4ccc(N5CCOCC5)cc4)c3[nH]2)c1	3	-2	25	0	.	.
COc1ccc(OC)c(CN2CCN(C(=O)c3cc(OC)c(OC)c(OC)c3)CC2)c1	36	1	16	0	.	.
O=C1OC(c2ccc(Cl)cc2)=N/C1=C\c1ccc(OCc2ccccc2)cc1	8	1	-11	0	.	.
Cc1sc2ncn(CC(=O)NCC(=O)N3CCN(c4ccc(F)cc4)CC3)c(=O)c2c1C	68*	3	2	0	2	4
O=C(CC(Nc1ccc(F)cc1)C(=O)O)c1ccccc1 (stereo not given)	-11	2	-5	0	.	.
CCCCc1nc2ccccc2c(NC(=O)CN2CCN(C(=O)c3ccco3)CC2)c1CCC	65*	-2	-4	0	-5	12
O=[N+]([O-])c1ccc(S(=O)(=O)N2CCN(CCCc3ccccc3)CC2)cc1	56*	1	2	0	14	15
COc1cccc(CC2(C3CCN(Cc4cccnc4)CC3)NC(=O)N(C)C2=O)c1 (stereo not given)	-5	1	-2	0	.	.
COc1ccc(CCNc2nc(-c3ccc(OC)cc3)ncc2C)cc1	-3	0	0	0	.	.
CC1(C)C2CCC1(C)C(NCC(O)COCc1ccccc1F)C2 (stereo not given)	65*	1	-1	0	-10	-4
CC(C)C[C@H]1NC(=O)[C@H]2CN(C(=O)NC3CCCCC3)CCN2C1=O	74*	-1	12	0	41*	-7	AS interf DR=>6.5
Cc1ccc(NC(=O)CN(C)CC(=O)Nc2ccccc2Oc2ccccc2)cc1	91*	-1	6	0	3	7
CCN1CCN(CCCOc2cc(C)c(Cl)cc2C)CC1	64*	-1	2	0	3	11
CCCCOc1ccc(C(=O)Nc2nc(-c3ccc(OC)c(C)c3)cs2)cc1	64*	0	-4	0	-1	13
Cc1cc(C(=O)CSc2nnc(-c3cccs3)o2)c(C)n1CC1CCCO1 (stereo not given)	18	2	-18	0	.	.
Cc1ccc(-c2nnc(Cc3ccccc3)o2)cc1	-10	-2	-58	0	.	.
CCOC(=O)c1c(NC(=O)CSc2nc3ccccc3s2)sc2c1CCCC2	-1	0	-7	0	.	.
OC(CNCc1ccccn1)c1ccccc1 (stereo not given)	54*	0	-9	-1	7	43*
COc1ccccc1CN1CCC(N2CCN(c3ccccc3)CC2)CC1	68*	0	-6	0	-5	-5
Cc1cc(OCCCCN2CCN(C)CC2)ccc1[N+](=O)[O-]	56*	-1	-7	0	7	3
COc1ccccc1CN1CCN(Cc2ccccn2)CC1	65*	1	-1	0	1	16
O=C1CC(N2CCN(C34CC5CC(CC(C5)C3)C4)CC2)C(=O)N1c1cccc(Cl)c1 (stereo not given)	15	1	-6	0	.	.
CN(C)/C=C/C=C/C=C/C(=O)c1ccc(C(=O)/C=C/C=C/C=C/N(C)C)cc1	84*	-1	4	0	68*	10
